Reference: PubChem BioAssay (EPA / NIEHS)
Inconclusive results are not listed. Activity calls are given as the source filed them. How the source made its calls: active means hit-call score of the fitted dose curve at least 0.9, where 1 is the maximum; inconclusive means response in the unintended direction; inactive means score below 0.9.

These compounds were tested against human Vascular Endothelial Growth Factor Receptor 2 (VEGFR2), KDR (gene 3791) (UniProt P35968) (assay: NVS_ENZ_hVEGFR2: NovaScreen (NVS) Enzymatic Assay for human Vascular Endothelial Growth Factor Receptor 2 (VEGFR2) (AID 2283230)).
Chain of human Vascular Endothelial Growth Factor Receptor 2 (VEGFR2), KDR (gene 3791) (P35968 whole entry, looked up): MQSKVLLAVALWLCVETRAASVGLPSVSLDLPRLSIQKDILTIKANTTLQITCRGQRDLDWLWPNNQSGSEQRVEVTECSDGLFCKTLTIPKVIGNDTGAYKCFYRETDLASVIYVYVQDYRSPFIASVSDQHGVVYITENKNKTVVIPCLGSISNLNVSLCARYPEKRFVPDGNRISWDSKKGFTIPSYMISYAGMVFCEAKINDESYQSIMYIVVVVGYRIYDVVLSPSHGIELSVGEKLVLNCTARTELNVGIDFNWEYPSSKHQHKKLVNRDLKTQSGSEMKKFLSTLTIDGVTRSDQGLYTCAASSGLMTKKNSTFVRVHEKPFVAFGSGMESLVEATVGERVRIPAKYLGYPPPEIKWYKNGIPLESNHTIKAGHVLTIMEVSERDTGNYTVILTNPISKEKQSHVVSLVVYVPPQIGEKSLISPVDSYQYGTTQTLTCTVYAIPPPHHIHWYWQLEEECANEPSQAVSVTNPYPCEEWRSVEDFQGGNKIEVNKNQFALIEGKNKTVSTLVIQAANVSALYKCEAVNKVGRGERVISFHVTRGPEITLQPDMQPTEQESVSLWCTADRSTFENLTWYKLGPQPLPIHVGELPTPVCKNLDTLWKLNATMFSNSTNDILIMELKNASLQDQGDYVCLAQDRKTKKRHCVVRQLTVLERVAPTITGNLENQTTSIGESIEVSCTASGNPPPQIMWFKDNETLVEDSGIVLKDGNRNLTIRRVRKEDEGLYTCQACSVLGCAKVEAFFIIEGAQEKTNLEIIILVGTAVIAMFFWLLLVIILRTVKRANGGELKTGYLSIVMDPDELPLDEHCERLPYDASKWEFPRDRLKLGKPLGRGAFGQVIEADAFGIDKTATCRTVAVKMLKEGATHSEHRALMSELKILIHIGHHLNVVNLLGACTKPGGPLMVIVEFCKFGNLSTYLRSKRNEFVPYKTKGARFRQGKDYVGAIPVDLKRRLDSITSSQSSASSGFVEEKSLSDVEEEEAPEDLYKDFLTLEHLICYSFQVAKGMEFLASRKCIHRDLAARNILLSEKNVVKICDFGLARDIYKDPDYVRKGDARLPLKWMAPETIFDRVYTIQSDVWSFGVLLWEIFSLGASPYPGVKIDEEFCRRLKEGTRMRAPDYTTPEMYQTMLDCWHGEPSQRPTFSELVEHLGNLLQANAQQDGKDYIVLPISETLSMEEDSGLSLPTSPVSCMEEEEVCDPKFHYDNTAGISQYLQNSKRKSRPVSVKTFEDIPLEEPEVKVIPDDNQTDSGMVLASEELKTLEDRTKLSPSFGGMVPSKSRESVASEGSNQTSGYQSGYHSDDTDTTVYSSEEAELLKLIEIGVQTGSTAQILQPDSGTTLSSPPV
Description: NVS_ENZ_hVEGFR2 is a biochemical, single-readout assay that uses extracted gene-proteins in a cell-free assay. Measurements were taken 1 hour after chemical dosing in a 384-well plate.NVS_ENZ_hVEGFR2 is one of one assay component(s) measured or calculated from the NVS_ENZ_hVEGFR2 assay. It is designed to make measurements of enzyme activity, a form of enzyme reporter, as detected with fluorescence intensity signals by Fluorescence and electrophoretic mobility shift technology.Data from the assay component NVS_ENZ_hVEGFR2 was analyzed into 1 assay endpoint. This assay endpoint, NVS_ENZ_hVEGFR2, was analyzed in the positive analysis fitting direction relative to DMSO as the negative control and baseline of activity. Using a type of enzyme reporter, loss-of-signal activity can be used to understand changes in the enzymatic activity as they relate to the gene KDR. Furthermore, this assay endpoint can be referred to as a primary readout, because this assay has produced multiple assay endpoints where this one serves a enzymatic activity function. To generalize the intended target to other relatable targets, this assay endpoint is annotated to the kinase intended target family, where the subfamily is receptor tyrosine kinase.
Binding assays used specific radioligands (tritiated, iodinated) with non-radioactive competitive displacement ligands in agonist or antagonist protocols (as indicated) and various reference compounds and inhibitors to titrate specific binding to receptors and transporters. Most enzyme assays (CYPs, kinases, phosphatases, proteases, HDACs) used recombinant protein and specific substrates (fluorescence mostly, some colorimetric and radioactive) and inhibitors, followed by a biochemical separation of substrate and product. All assays for the biochemical HTS were initially run in duplicate at a single concentration (10 uM for CYP450 assays and 25 uM for all others). Assay-chemical combinations meeting a pre-defined threshold (e.g., 30% inhibition and other criteria defined below) were then run in singleton concentration-response format with maximum concentration of 20 uM for CYPs and 50 uM for all others. Each assay was run with positive and negative controls, and concurrent controls on every plate. The follow-up (secondary) screen tested active chemical-pairs in concentration series, as well as a few additional assays not tested in the primary screen, some selected negative inactives, and several cases re-run in the concentration series for confirmatory purposes.

outcome, inactive:
CC[C@H](C)C(=O)O[C@H]1C[C@@H](C)C=C2C=C[C@H](C)[C@H](CC[C@@H]3C[C@@H](O)CC(=O)O3)[C@H]21
Cc1ccc(N)cc1O
CCOC(=O)COc1ccc2c(c1)CC(NCC(O)c1cccc(Cl)c1)CC2 (stereo unspecified)
Cn1c(=O)cc(Oc2ccc(F)cc2F)c2cnc(NCC(C)(C)O)nc21
CCC(C)(C)C(=O)O[C@H]1C[C@@H](C)C=C2C=C[C@H](C)[C@H](CC[C@@H]3C[C@@H](O)CC(=O)O3)[C@H]21
O=C(O)c1cc(N=Nc2ccc(S(=O)(=O)Nc3ccccn3)cc2)ccc1O
C=CC(=C)CCC=C(C)C
CC(C)=CCC/C(C)=C\CO
COc1ccc2sc(C(=O)Nc3nnn[nH]3)c(OC(C)C)c2c1
CCOCCOCCOCCO
COc1cccc(-c2ccc(/C=C\CN3CCCCCC3)cc2Cl)c1
CCCCCCCCCCCCCCCO
CCOc1cccc(-n2cc(C(=O)N3CCN(c4cc(C(=O)O)c5ccccc5c4)CC3)nc2-c2ccc(C)cc2)c1
On1ccccc1=S
CN(C)c1ccc(N=NS(=O)(=O)O)cc1

AC50, active:
Fc1ccccc1[C@@H](F)COC1CCC(Nc2ncnc3[nH]ncc23)CC1 (stereo partly specified) 213 nM
